Rows were chosen to be rich in hits. Some 11% of all compounds tested hit in one or more screens of this group.
FLuc inh – blocks purified firefly luciferase enzyme activity; AID 1347043; P08659; Potency, µM (series often up to 115 µM), actives largely listed as inhibitors; purified P. pyralis luciferase, luminescence, biochemical; hit rate 2.5% among 76,000; further: nearly all actives have a fitted effect of over 65% in size
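Luminescence read by CCD imaging after purified firefly luciferase (10nM final) was added to substrate buffer holding 10uM D-luciferin and 10uM ATP, pH 7.5, pre-dosed with compound.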
HEK293 tox – cytotoxic compounds in HEK 293 cells; HEK 293 viability, ATP luminescence (CellTiter-Glo), 48-72 h; Potency, µM (series often up to 115 µM), actives largely listed as inhibitors; hit rate 6.6% among 94,000; further: nearly all actives have a fitted effect of over 60% in size
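HEK 293 cells at 250 cells/well were exposed to compounds by pintool transfer for 48 or 72 hr at 37 degree Celsius, 5% CO2. Viability was read as ATP-coupled luminescence with CellTiter-Glo after 10 min at room temperature.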
hNpr1 antagonist – human Npr1 receptor antagonism | P16066 | HEK293 hNpr1 GloSensor cGMP, ANP-stimulated luminescence | Potency, µM (series often up to 46.3 µM), hits mostly inhibitors | hit rate 1.6% among 76,000 | AID 1347048; calls by dose curve; further: nearly all actives have a fitted effect of over 60% in size
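HEK293 cells stably expressing human Npr1 and cGMP GloSensor pGS-40F, loaded 2 h with 2% GloSensor reagent, given compound 30 min at room temperature. Luminescence read before and 20 min after 0.1 nM hNppA.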
NIH3T3 tox – cytotoxic compounds in NIH 3T3 cells | NIH 3T3 viability, CellTiter-Glo ATP luminescence, 48-72 h | Potency, µM (series often up to 96.7 µM), most hits filed as inhibitors | hit rate 4.3% among 94,000; further: nearly all actives have a fitted effect of over 55% in size
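ATP-dependent luminescence (CellTiter-Glo) served as the viability signal for NIH 3T3 cells treated with compound for 48 or 72 hr at 37 °C.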
Npr1 antag conf – confirmation of human Npr1 natriuretic peptide receptor antagonists; shares compounds with hNpr1 antagonist; HEK293 hNpr1 cGMP GloSensor luminescence, ANP-stimulated; Potency, µM (highest dose often 57.6 µM), usual class: inhibitors; hit rate 76% among 1,400; AID 1347044; calls by dose curve; further: nearly all actives have a fitted effect of over 70% in size
Npr2 selectivity – hNpr2 antagonism, selectivity versus Npr1; Potency, µM (series often up to 57.6 µM), actives largely listed as inhibitors; shares compounds with hNpr1 antagonist; HEK293 hNpr2 GloSensor cGMP luminescence, CNP-stimulated; hit rate 67% among 1,400; calls by dose curve; further: nearly all actives have a fitted effect of over 70% in size
FLuc inh counter – counter-screen for Npr1 antagonists: firefly luciferase inhibitors | purified FLuc enzyme, luminescence, Km substrate | Potency, µM (top dose mostly 57.6 µM), actives largely listed as inhibitors | shares compounds with hNpr1 antagonist | hit rate 0.7% among 1,400
GloSensor ctrl – reduces cGMP signal in GloSensor control cells; shares compounds with hNpr1 antagonist; HEK293 GloSensor cGMP, SNP-stimulated, luminescence; Potency, µM (highest dose often 57.6 µM), most hits filed as inhibitors; hit rate 69% among 1,400; AID 1347051; calls by dose curve; further: nearly all actives have a fitted effect of over 70% in size
A number is an active result; 0 = inactive; ? = inconclusive; - = not tested or not shown. Unless noted, the call rests on the fitted dose curve; in most records, active means well fitted curve in the direction sought with a large enough effect; inconclusive means small, poorly fitted or top-dose-only effect, or another doubt; inactive means no such curve, though single readings can be large; an effect the other way counts as inactive or inconclusive.

SMILES	FLuc inh	HEK293 tox	hNpr1 antagonist	NIH3T3 tox	Npr1 antag conf	Npr2 selectivity	FLuc inh counter	GloSensor ctrl
CN1N=C(C(=O)N2CCOC(Cc3cccc4ccccc34)C2)CCC1=O (centres undefined)	0	0	0	?	-	-	-	-
CC(=O)N1CCC(c2nnc3n2C(C(=O)NC2CCCCC2)CC3)CC1 (centres undefined)	-	0	-	0	-	-	-	-
Cn1ncc2c(C(=O)NC3CC3)cc(-c3cc(Cl)cc(Cl)c3)nc21	-	0	-	0	-	-	-	-
COc1ccc(C2Cn3nnc(C(=O)N4CCN(C(=O)Cc5ccc(Cl)cc5)CC4)c3CO2)cc1 (centres undefined)	0	0	?	0	19.3µM	?	0	21.7µM
O=C(Cc1cccc(F)c1)N1CCC2(CC1)NC(=O)N(Cc1ccccc1Cl)C2=O	0	?	?	?	?	0	0	0
O=C1COc2ccc(-c3ccc4c(c3)OCO4)nc2CN1Cc1ccc(F)cc1	0	56µM	?	?	?	35µM	0	?
O=C(NC1CCN(c2cc(-c3ccc(F)cc3)[nH]n2)CC1)c1ccc(F)c(Cl)c1	0	?	?	32µM	24µM	?	0	?
Cc1n[nH]c(C)c1Cc1ccc(C(=O)N2CCC(CCOc3ccc(F)cc3)C2)o1 (centres undefined)	0	22µM	16µM	35µM	24µM	24µM	0	22µM
COc1ccc(CC(=O)NC2CCN(c3cc(-c4ccc(Cl)cc4)[nH]n3)C2)cc1OC (centres undefined)	0	?	10µM	?	19µM	22µM	0	11µM
COc1cccc(C(=O)N2CCN(c3cc(-c4ccc(Cl)cc4)[nH]n3)CC2)c1OC	0	?	11µM	?	22µM	22µM	0	17µM
COCCNC(=O)c1ccc2nnc(-c3cc[nH]c3)n2c1	-	0	-	0	-	-	-	-
CCNC(=O)N1CC(C(=O)NCc2cccc(C)c2)CC(c2ccc(F)c(C)c2)C1 (centres undefined)	0	?	22µM	?	?	?	0	?
CN(CC1CCOCC1)S(=O)(=O)c1ccc(F)c(Cl)c1	0	?	0	0	-	-	-	-
COc1cccc(CC(=O)N2CCN(C(=O)c3nnn4c3COC(c3ccc(Cl)cc3)C4)CC2)c1 (centres undefined)	0	0	11.2µM	0	24.3µM	24.3µM	0	21.7µM
Cc1nccn1CCN(C)C(=O)c1coc(COc2cccc(C(F)(F)F)c2)n1	0	0	0	0	-	-	-	-
COc1ccc(NC(=O)CN2C(=O)NC(c3ccc(Cl)cc3)C3=C2COC3=O)c(OC)c1 (centres undefined)	0	?	0	0	-	-	-	-
COc1ccc(NC(=O)C2CCN(C(=O)c3ncn4c3COC(c3ccc(F)cc3)C4)CC2)cc1F (centres undefined)	?	0	0	0	-	-	-	-
Cc1cccc(N2CCN(C(=O)CC3CCCCN(Cc4ccccc4)C3=O)CC2)c1 (centres undefined)	0	?	13µM	?	19µM	22µM	0	22µM
COc1ccc(CN2Cc3[nH]cnc3C[C@H]2C(=O)NCc2ccccc2)c2ccccc12	0	89µM	?	?	?	?	0	0
COc1ccc2nc(C[C@@H]3C[C@@H](C(C)C)[C@H](CNCc4ccccc4OC)C=C3C)[nH]c2c1	0	20µM	0	28µM	?	?	0	0
CCN(CC)C(=O)N1CC(Oc2ccc(-c3nc(C)no3)cc2)C1	0	?	16µM	?	24µM	?	0	?
Cc1nn2c(c1-c1ccnn1C(C)C)N(Cc1ccc(C(=O)O)s1)CCC2	0	?	16µM	13µM	11µM	11µM	0	14µM
Clc1cccc(-c2cnc([C@@H]3COCCN3Cc3c[nH]c4ccccc34)[nH]2)c1	0	?	?	?	-	-	-	-
Cc1ccc(-c2cc3c(=O)n(CCNC(=O)c4cc(Cl)ccc4F)ccn3n2)cc1C	0	0	0	0	-	-	-	-
COc1ccc2c(c1)CN(CC1CCCCC1)CC[C@H]1COC(=O)N21	0	?	0	0	-	-	-	-
SMILES	FLuc inh	HEK293 tox	hNpr1 antagonist	NIH3T3 tox	Npr1 antag conf	Npr2 selectivity	FLuc inh counter	GloSensor ctrl
COc1ccc(C2Cn3nnc(C(=O)N4CCN(C(=O)Cc5ccccc5C)CC4)c3CO2)cc1 (centres undefined)	0	?	?	0	21.7µM	21.7µM	0	24.3µM
Cc1cccc(C(=O)NCC(=O)N2CCCCCCNC(=O)CC2c2ccccc2)c1 (centres undefined)	0	0	0	0	-	-	-	-
O=C(Cc1cccc(F)c1)Nc1cccc(-c2nnc3n2CCCC3)c1	0	?	0	?	-	-	-	-
O=c1n(-c2ccncc2)nc2n1CCN(Cc1ccc(C(F)(F)F)cc1)C2	0	12.6µM	15.8µM	?	15.3µM	17.2µM	0	12.2µM
COc1ccccc1-c1ccc(C(=O)N2CCC(C(=O)N3CCOCC3)CC2)cc1	-	0	-	0	-	-	-	-
O=C(c1ccnc2ccccc12)N1CCC2(CC1)Nc1ccccc1NC2=O	0	?	?	0	22µM	?	0	27µM
COc1ccc(C(=O)N2CCC3(CC2)N=C(c2ccc(Br)cc2)NO3)cc1	0	?	10µM	0	12µM	14µM	0	9.7µM
Cn1nccc1CN1CCn2c(nn(-c3ccc(C(F)(F)F)cc3)c2=O)C1	-	?	-	?	?	?	0	?
CC(C)(C)C(=O)N1CCCC(C(=O)N2CCCC(c3nc4ccncc4[nH]3)C2)C1 (centres undefined)	-	0	-	0	-	-	-	-
COc1ccc(C(=O)N2CCC[C@H]2c2nc(-c3ccccc3)no2)cc1F	0	0	0	0	-	-	-	-
COc1ccc(C(=O)Nc2ccc(-c3noc([C@@H]4CCCN4CC4CCCCC4)n3)cn2)cc1	0	45µM	10µM	?	6.9µM	12µM	0	12µM
COc1ccc(C(=O)N2CCC3(CC2)NC(=O)N(Cc2ccc(F)cc2)C3=O)cc1F	0	?	13µM	?	19µM	22µM	0	22µM
COc1ccc(OC)c(S(=O)(=O)N[C@H]2CO[C@H]3[C@@H]2OC[C@H]3OC(=O)Nc2ccc(Oc3ccccc3)cc2)c1	0	?	8.9µM	?	11µM	14µM	0	9.7µM
COc1cccc(CN2CCN(c3nc4c(s3)c(C)nn4C)CC2=O)c1	0	?	?	?	?	?	0	?
CCC(=O)N1CCCN(Cc2ccncc2)C(c2ccccc2)CC(=O)NCC1 (centres undefined)	0	0	0	0	-	-	-	-
CNC(=O)c1cc(C2CC2)nc2onc(C3CCCN3C(=O)c3ccc(C(F)(F)F)cc3)c12 (centres undefined)	-	0	-	0	-	-	-	-
COc1cccc(CNC(=O)[C@@H]2C[C@@H](O)CN2C2CCN(C(=O)C3(c4ccccc4)CC3)CC2)c1	0	0	0	0	-	-	-	-

Screening results deposited in PubChem by National Center for Advancing Translational Sciences (NCATS).
